# Rows were chosen to be rich in hits. Some 4.2% of all compounds tested hit in one or more screens of this group.
# hgDAF-12 ag = H. glycines DAF-12 receptor agonists, primary screen, cell-based, luminescence, HEK293, GAL4 fusion, UAS-luciferase. HEK293 GAL4-hgDAF12 UAS-luciferase reporter, agonist luminescence; normalized to butyrate control. 370,000 compounds, 1.8% hits. activation, % at 6.8 µM;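 active = activation above a cutoff set at the mean of all screened compounds plus 3 SD, cut at about 10% in these data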;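 note: 0% = DMSO wells and 100% = sodium butyrate wells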
# esBAF inh = Bmi1 luciferase reporter increase in mESCs, primary screen, esBAF inhibitor project, mouse ES cells, Bmi1 luciferase knock-in, single point; AID 602393, 2012; reporter increase, % at 12.5 µM; 350,000 compounds, 2% hits; 24 h; 100% = twice the neutral-well signal; in the data active = activation above about 40%; inconclusive = no clear call, values can overlap the other calls;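 note: 0% = median of the plate's neutral control wells and 100% = double that signal; a rise in the Bmi1 reporter signal indicates esBAF inhibition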
# ssDAF-12 act = S. stercoralis DAF-12 nuclear receptor activators, primary screen, cell-based, luminescence, HEK293, GRIP1 co-expression, lit1-tk-luc; HEK293 ssDAF-12/GRIP1 lit1-tk-luc reporter; % of 3 µM dafachronic acid response; activation, % at 6.8 µM; 370,000 compounds, 1% hits;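 active = activation above the mean over all tested compounds plus 3 SD, cut at about 0.9% in these data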;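 note: 0% = DMSO-only wells and 100% = 3 µM delta7-dafachronic acid wells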
# Wnt bcat act = Wnt/beta-catenin pathway activators, primary screen, cell-based, plate reader, single point. activation, % at 9.35 µM. 300,000 compounds, 1.2% hits. AID 743398, 2014. Wnt/beta-catenin reporter cell assay, activator; in the data active = activation above about 30%, passing the limit was not always enough; inconclusive = no clear call, values can overlap the other calls;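 note: 0% = neutral control wells and 100% = positive control wells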
# hcDAF12 agonist = H. contortus DAF-12 nuclear receptor activators, primary screen, cell-based, luminescence, HEK293, lit1-tk-luc reporter | 370,000 compounds, 1.4% hits | activation, % at 6.8 µM | HEK293 hcDAF-12 lit1-tk-luc reporter; 0% DMSO, 100% Δ7-dafachronic acid;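 active = activation above the mean of all tested compounds plus 3 SD, cut at about 5.5% in these data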;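 note: 100% = response to 3 µM Δ7-dafachronic acid high control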
# DAX1 inh = DAX1 (NR0B1) inhibitors on StAR promoter, primary screen, cell-based, luminescence, SF-1 (NR5A1), full-length DAX-1. HEK293T StAR-luciferase reporter, SF-1/DAX-1 repression relief. 370,000 compounds, 1.1% hits. inhibition, % at 6.8 µM;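 active = inhibition above the mean over all tested compounds plus 3 SD, cut at about 3.6% in these data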;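 note: 0% = DAX-1 cells with DMSO and 100% = cells lacking DAX-1 with DMSO; higher inhibition means more luminescence from relief of DAX-1 repression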
# The depositor's hits bear a star; ? = inconclusive; / = not tested or not shown.
SMILES,hgDAF-12 ag,esBAF inh,ssDAF-12 act,Wnt bcat act,hcDAF12 agonist,DAX1 inh
CC(C)(C)OC(=O)N(CCc1ccccc1)Cc1cccc(OCc2cccc(NC(=O)c3ccccc3)c2)c1,1.1,2.6,-1.1,-4.2,0.5,4.1*
O=c1[nH]c(-c2ccco2)nc2sc3c(c12)CCCC3,12.6*,/,0.8,39.2*,2.3,3.1
C[C@@H]1CN([C@@H](C)CO)C(=O)Cc2cc(NC(=O)Nc3ccccc3)ccc2O[C@@H]1CN(C)C(=O)Nc1ccc(C(F)(F)F)cc1,/,1.9,/,/,/,/
N/C(=N\OC(=O)c1cccc(F)c1)c1cccc([N+](=O)[O-])c1,0.8,61.1*,-1.2,-1.5,3.1,0.3
Cc1ccc(C)c(NC(=O)C(=O)NCCCN2CCOCC2)c1,11.4*,/,-1.3,-1.3,-0.9,0.1
O=C(C[C@@H]1C[C@H]2c3cc(NC(=O)NC4CCCC4)ccc3O[C@H]2[C@@H](CO)O1)NCc1ccncc1,/,6.1,/,/,/,/
COc1ccc(-c2ccc([C@H]3[C@@H](C#N)N(C(=O)c4cccc(F)c4)[C@@H]3CO)cc2)cc1,/,50.7*,/,/,/,/
CC(/C=N/NC(=O)c1ccccc1F)c1ccccc1 (stereo not given),11.0*,/,-0.2,8.8,1.8,2.1
C[C@@H]1CN([C@@H](C)CO)C(=O)c2cc(NS(=O)(=O)c3ccc(F)cc3)ccc2O[C@@H](C)CCCCO[C@H]1CN(C)S(=O)(=O)c1cccs1,/,4.5,/,/,/,/
CC(C)c1nnc(NC(=O)c2cccc(NC(=O)C(F)(F)F)c2)s1,12.2*,/,-1.1,35.4*,2.3,2.4
CCCNC(=O)[C@@H]1[C@@H](CO)[C@@H]2Cn3c(ccc(-c4ccncc4)c3=O)[C@H]1N2CC1CC1,/,0.8,/,/,/,/
COc1ccc(C(=O)NCCn2cc(SCC(=O)NCC3CCCO3)c3ccccc32)cc1 (stereo not given),-4.9,/,-1.5,3.3,-2.9,-3.7
CC(NC(=O)c1ccccc1F)C(=O)O (stereo not given),1.3,-3.2,-0.7,-0.5,-1.4,-0.7
CC(C)(C)c1ccc(C(=O)OCC(=O)Nc2sc3c(c2C#N)CCC3)cc1,1.4,/,-1.3,-1.1,-1.0,0.4
COc1cc2ccccc2cc1C(=O)NC1CCC(C)CC1 (stereo not given),6.4,56.7*,-1.1,38.1*,-0.3,2.5
Cn1c2ccccc2c(=O)c2ccc(NCc3ccc4c(c3)OCO4)cc21,4.8,44.3*,-1.3,5.7,-1.6,-0.5
O=C1CCN(Cc2ccccc2)CCN1CCSc1ccccc1,7.1,61.2*,0.2,27.0,3.6,1.4
O=C(Cn1c(=O)n(Cc2ccco2)c(=O)c2ccccc21)Nc1cccc(Cl)c1,11.2*,6.8,-1.1,-6.3,1.5,0.0
CO[C@H](CN(C)C(=O)C1CCOCC1)[C@H](C)CN([C@H](C)CO)S(=O)(=O)c1ccccc1,/,-1.4,/,/,/,/
O=C(NCCc1ccccc1)c1ccc(Cl)cc1[N+](=O)[O-],9.1,62.2*,0.5,8.4,1.1,1.9
C[C@H]1CN([C@@H](C)CO)C(=O)c2cc(NC(=O)CCC(F)(F)F)ccc2O[C@@H]1CN(C)Cc1ccccc1,/,-1.7,/,/,/,/
Cn1cnc2c1c(=O)n(Cc1cccc(Br)c1)c(=O)n2C,-1.3,4.4,-1.4,2.2,-1.1,-0.2
Nc1nnc(/C=C/c2ccccc2Cl)s1,11.9*,/,-0.6,54.8*,3.3,0.8
Cc1ccc(C(CC(=O)c2ccco2)SCCO)cc1 (stereo not given),0.6,36.1,-1.2,37.0*,-0.6,-0.6
CC(C)C#Cc1cnc2c(c1)C(=O)N([C@H](C)CO)C[C@H](C)[C@H](CN(C)C(=O)Nc1ccc(F)cc1)O2,/,15.2,/,/,/,/
SMILES,hgDAF-12 ag,esBAF inh,ssDAF-12 act,Wnt bcat act,hcDAF12 agonist,DAX1 inh
COc1ccc2nc(NC(=S)N(C)C)sc2c1,1.9,-4.7,-0.7,/,2.2,-0.2
O=C(c1ccccc1)n1c2ccccc2c(=O)n1-c1ccccc1CCl,/,87.1*,/,/,/,/
C[C@H]1CCCCO[C@H](CN(C)C(=O)CCC(F)(F)F)[C@@H](C)CN([C@@H](C)CO)C(=O)c2cc(NS(=O)(=O)c3cn(C)cn3)ccc2O1,/,5.2,/,/,/,/
O=C(Nc1ccc(F)cc1)N1CCc2ccccc2C1,11.1*,/,0.4,57.5*,1.4,0.8
C[C@H]1CN([C@@H](C)CO)C(=O)c2cc(-c3cccc(C#N)c3)cnc2O[C@H]1CN(C)Cc1ccncc1,/,-1.8,/,/,/,/
Cc1ccc(Cn2cc(/C=N/Nc3ccc([N+](=O)[O-])cn3)c3ccccc32)cc1,6.2,44.8*,-1.3,-1.7,2.5,-0.4
COc1cc2cc(C(c3nnnn3C3CCCC3)N3CCc4ccccc43)c(=O)[nH]c2cc1OC (stereo not given),/,-2.9,/,-1.0,/,/
Cc1nc(C)c(-c2ccc(SCC(=O)Nc3ccccc3)nn2)s1,-5.2,3.8,-1.7,1.0,-3.6,-2.4
COc1ccccc1N1CCN(/N=C/C=C\c2ccco2)CC1,10.0,11.0,0.2,-3.6,4.7,4.1*
O=c1c2ccccc2cnn1Cc1n[nH]c(=S)n1-c1ccc(Cl)cc1,0.0,/,-0.9,0.0,-1.4,-0.4
C[C@H]1CN([C@@H](C)CO)C(=O)c2ccccc2-c2ccccc2CO[C@H]1CN(C)C(=O)Nc1ccccc1,/,7.7,/,/,/,/
O=C(CSc1ncccn1)N1CCCc2ccccc21,-0.9,/,-1.4,0.2,-0.5,0.7
CC(C)N1CCc2c(sc(NC(=S)NC(=O)c3ccccc3)c2C#N)C1,4.5,/,-1.5,19.2,8.3*,0.6
Cc1noc(C)c1NC(=O)Nc1ccc2c(c1)C(=O)N([C@@H](C)CO)C[C@H](C)[C@H](CN(C)C(=O)C1CCCCC1)OCCCC[C@@H](C)O2,/,4.4,/,/,/,/
CCCCn1c(O)c2n(c1=O)Cc1ccccc1N=C2c1ccccc1,-0.7,0.9,-0.8,-1.2,4.1,-1.4
CC(C)C(=O)Nc1ccc2c(c1)C(=O)N(C)[C@@H]1CC[C@@H](CC(=O)O)O[C@H]1CO2,/,2.6,/,/,/,/
CN1CCN(C(=O)c2cccc(COc3cc(Cl)ccc3Cl)c2)CC1,5.3,/,-1.1,14.7,1.7,1.0
COc1ccc(C(=O)N[C@H](C(=O)Nc2nc3c(s2)CCCC3)C(C)C)cc1,4.8,64.8*,-0.9,38.4*,1.2,0.5
CC(C)c1ccc(/C=N/NC(=O)CCNC(=O)c2ccccc2)cc1,4.4,62.1*,-0.8,-5.2,0.9,0.3
Cc1nc(N=Nc2ccc(O)cc2)n[nH]1,4.9,4.4,-0.7,43.8*,2.7,1.8
